The results in this text go back to article PMC7862700, “An all-to-all approach to the identification of sequence-specific readers for epigenetic DNA modifications on cytosine”.

What all share (assay): DAPPL (digital affinity profiling via proximity ligation, sequencing); 10 mM Tris-HCl pH 7.5, 50 mM NaCl, 1 mM DTT, 4% glycerol, room temperature, 30 min; GST-TFs on glutathione beads, 16-mer random dsDNA library, 0.1% formaldehyde crosslink after washing; high values mean tight binding
Experiment [1] has as its target T1, FEV (Homo sapiens, UniProt Q99581 1-238).
T1 sequence: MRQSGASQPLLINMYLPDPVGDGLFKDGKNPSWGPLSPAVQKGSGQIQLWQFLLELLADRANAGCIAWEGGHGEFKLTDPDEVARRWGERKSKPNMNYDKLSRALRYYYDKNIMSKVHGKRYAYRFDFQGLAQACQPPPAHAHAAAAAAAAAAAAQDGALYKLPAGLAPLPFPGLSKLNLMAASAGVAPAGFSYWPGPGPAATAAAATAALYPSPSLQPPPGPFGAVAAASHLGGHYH
Particulars: protein: recombinant; tags: N-terminal GST; dsDNA, one strand shown. An outline of the steps:
(§1)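 After expression in yeast as GST fusions, human transcription factors were bound to glutathione beads, DNA-barcoded and mixed with a tag-only sample. The pools were incubated with 200 nmole of a 16-mer random double-stranded DNA library in Tris/NaCl/DTT/glycerol buffer (30 min, room temperature), washed and crosslinked with 0.1% formaldehyde. Proximity ligation with BsaI/T4 ligase ran for 1 h at 37 °C, before PCR amplification and sequencing on an Illumina NextSeq500. Binding signal is a hexamer's read frequency for a factor divided by its frequency for the tag-only sample.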

Experiment [2] deals with ETV5 (Homo sapiens, UniProt P41161 1-510). Particulars: protein: recombinant; tags: N-terminal GST; dsDNA, one strand shown. An outline of the steps:
as §1

Experiment [3] deals with HSF1 (Homo sapiens, UniProt Q00613 1-529). Conditions: protein: recombinant; tags: N-terminal GST; chain copies: 3; dsDNA, one strand shown. An outline of the steps:
as §1

Experiment [4] addresses T2, SPIC (Homo sapiens, UniProt Q8N5J4 1-248).
T2 sequence: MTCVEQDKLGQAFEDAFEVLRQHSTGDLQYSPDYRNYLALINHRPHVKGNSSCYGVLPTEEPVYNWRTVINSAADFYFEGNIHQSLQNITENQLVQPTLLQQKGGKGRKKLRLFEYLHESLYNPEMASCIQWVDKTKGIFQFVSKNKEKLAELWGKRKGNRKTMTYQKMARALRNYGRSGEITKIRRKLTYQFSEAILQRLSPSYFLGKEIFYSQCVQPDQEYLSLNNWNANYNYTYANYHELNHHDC
Conditions: protein: recombinant; tags: N-terminal GST; dsDNA, one strand shown. An outline of the steps:
as §1

For experiment [5], the target named is ELF4 (Homo sapiens, UniProt Q99607 1-663). Conditions: protein: recombinant; tags: N-terminal GST; dsDNA, one strand shown. An outline of the steps: as §1
Sequence of ELF4 (Q99607 whole entry): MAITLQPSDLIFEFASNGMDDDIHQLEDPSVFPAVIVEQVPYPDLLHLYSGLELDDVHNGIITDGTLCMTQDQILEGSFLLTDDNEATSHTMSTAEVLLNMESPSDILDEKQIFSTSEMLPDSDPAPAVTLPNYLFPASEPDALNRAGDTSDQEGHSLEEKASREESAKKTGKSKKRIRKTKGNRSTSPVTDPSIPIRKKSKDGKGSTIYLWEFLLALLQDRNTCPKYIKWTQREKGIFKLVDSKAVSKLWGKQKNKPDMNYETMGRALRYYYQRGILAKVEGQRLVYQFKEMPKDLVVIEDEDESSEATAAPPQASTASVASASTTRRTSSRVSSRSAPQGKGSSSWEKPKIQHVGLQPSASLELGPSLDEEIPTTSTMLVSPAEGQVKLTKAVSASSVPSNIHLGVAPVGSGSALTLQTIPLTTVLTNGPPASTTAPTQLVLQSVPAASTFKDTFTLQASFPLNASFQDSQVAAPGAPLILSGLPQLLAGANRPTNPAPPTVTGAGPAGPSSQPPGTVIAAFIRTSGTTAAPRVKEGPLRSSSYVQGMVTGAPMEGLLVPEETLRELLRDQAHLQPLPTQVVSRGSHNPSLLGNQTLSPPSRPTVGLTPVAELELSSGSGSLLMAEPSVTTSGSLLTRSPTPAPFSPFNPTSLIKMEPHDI
Experiment [6] deals with T3, ELK4 (Homo sapiens, UniProt P28324-2 1-405).
T3 sequence: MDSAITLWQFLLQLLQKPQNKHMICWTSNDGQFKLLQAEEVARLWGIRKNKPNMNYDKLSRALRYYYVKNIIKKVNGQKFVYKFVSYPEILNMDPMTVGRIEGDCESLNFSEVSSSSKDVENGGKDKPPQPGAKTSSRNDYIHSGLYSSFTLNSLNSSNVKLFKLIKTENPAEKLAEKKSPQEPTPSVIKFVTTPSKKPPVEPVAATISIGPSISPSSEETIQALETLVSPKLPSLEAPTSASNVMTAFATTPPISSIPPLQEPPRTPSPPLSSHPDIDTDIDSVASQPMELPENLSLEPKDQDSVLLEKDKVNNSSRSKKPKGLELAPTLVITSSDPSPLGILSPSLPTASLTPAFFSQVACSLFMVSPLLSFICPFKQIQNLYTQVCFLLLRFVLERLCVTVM
Particulars: protein: recombinant; tags: N-terminal GST; dsDNA, one strand shown. An outline of the steps:
as §1

Experiment [7] addresses T4, ETV2 (Homo sapiens, UniProt O00321 1-342).
T4 sequence: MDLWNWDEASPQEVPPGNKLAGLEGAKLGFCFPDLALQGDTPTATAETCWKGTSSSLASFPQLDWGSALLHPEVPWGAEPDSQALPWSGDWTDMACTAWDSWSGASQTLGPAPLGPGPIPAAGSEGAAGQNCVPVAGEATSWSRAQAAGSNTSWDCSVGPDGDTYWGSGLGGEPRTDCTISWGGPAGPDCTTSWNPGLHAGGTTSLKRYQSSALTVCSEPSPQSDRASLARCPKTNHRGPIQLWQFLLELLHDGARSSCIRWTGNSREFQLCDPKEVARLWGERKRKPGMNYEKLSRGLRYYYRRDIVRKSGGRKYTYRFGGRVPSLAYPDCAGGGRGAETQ
Particulars: protein: recombinant; tags: N-terminal GST; dsDNA, one strand shown. In a few lines:
as §1

The target in experiment [8] is T5, ELF3 (Homo sapiens, UniProt P78545 1-371).
T5 sequence: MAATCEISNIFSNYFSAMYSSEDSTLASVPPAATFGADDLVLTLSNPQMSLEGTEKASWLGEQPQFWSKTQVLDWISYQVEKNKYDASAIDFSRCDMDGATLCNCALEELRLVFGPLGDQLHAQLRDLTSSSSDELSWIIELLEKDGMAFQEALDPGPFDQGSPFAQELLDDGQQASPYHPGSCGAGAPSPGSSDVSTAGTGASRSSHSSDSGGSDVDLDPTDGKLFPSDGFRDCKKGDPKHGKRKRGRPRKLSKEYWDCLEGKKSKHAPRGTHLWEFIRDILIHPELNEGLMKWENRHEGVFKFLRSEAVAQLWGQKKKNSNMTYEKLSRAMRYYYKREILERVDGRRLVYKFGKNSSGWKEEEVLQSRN
Particulars: protein: recombinant; tags: N-terminal GST; dsDNA, one strand shown. An outline of the steps: as §1

For experiment [9], the target named is CRX (Homo sapiens, UniProt O43186 1-299). Conditions: protein: recombinant; tags: N-terminal GST; dsDNA, one strand shown. In a few lines:
as §1

For experiment [10], the target named is ETV1 (Homo sapiens, UniProt P50549 1-477). Conditions: protein: recombinant; tags: N-terminal GST; dsDNA, one strand shown. An outline of the steps:
as §1

Experiment [11] concerns the target T6, ERF (Homo sapiens, UniProt P50548 1-548).
T6 sequence: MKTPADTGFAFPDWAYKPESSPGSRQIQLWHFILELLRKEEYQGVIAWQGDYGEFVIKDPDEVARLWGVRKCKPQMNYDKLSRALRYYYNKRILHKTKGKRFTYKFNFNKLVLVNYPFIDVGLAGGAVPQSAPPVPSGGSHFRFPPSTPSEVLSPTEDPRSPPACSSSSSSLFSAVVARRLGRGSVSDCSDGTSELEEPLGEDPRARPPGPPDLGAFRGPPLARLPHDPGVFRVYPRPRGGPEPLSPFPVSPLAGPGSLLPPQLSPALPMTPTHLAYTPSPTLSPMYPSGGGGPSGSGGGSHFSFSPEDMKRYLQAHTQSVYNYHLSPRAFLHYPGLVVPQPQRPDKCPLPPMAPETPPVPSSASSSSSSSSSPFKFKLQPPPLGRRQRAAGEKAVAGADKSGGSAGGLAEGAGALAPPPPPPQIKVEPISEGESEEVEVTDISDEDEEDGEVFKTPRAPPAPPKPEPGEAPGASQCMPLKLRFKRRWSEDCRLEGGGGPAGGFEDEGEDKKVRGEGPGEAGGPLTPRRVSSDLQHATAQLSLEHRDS
Conditions: protein: recombinant; tags: N-terminal GST; dsDNA, one strand shown. An outline of the steps: as §1

Experiment [12] has as its target T7, ETV3L (Homo sapiens, UniProt Q6ZN32 1-361).
T7 sequence: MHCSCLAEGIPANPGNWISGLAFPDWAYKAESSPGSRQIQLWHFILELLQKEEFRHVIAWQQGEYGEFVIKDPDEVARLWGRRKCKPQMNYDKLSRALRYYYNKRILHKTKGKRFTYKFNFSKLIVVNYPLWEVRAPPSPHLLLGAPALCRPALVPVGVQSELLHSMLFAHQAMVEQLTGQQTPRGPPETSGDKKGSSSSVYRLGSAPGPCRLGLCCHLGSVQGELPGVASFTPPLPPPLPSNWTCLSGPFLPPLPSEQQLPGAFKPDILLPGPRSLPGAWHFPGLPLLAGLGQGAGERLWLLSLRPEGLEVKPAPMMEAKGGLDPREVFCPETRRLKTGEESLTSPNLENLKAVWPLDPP
Particulars: protein: recombinant; tags: N-terminal GST; dsDNA, one strand shown. An outline of the steps: as §1

The target of experiment [13] is T8, ETS2 (Homo sapiens, UniProt P15036 1-469).
T8 sequence: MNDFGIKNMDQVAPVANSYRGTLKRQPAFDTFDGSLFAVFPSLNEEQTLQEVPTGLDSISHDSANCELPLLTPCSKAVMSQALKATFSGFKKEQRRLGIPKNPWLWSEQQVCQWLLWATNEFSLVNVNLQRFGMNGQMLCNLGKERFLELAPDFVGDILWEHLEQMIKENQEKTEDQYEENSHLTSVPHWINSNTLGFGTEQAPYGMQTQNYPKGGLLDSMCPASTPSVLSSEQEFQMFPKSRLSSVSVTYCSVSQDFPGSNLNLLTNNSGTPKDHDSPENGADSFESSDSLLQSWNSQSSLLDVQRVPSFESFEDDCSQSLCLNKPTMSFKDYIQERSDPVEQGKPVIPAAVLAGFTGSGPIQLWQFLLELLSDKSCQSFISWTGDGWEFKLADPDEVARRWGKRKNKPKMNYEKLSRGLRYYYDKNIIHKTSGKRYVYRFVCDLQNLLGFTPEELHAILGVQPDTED
Particulars: protein: recombinant; tags: N-terminal GST; dsDNA, one strand shown. In a few lines:
as §1

Experiment [14] concerns the target T9, SPDEF (Homo sapiens, UniProt O95238 1-335).
T9 sequence: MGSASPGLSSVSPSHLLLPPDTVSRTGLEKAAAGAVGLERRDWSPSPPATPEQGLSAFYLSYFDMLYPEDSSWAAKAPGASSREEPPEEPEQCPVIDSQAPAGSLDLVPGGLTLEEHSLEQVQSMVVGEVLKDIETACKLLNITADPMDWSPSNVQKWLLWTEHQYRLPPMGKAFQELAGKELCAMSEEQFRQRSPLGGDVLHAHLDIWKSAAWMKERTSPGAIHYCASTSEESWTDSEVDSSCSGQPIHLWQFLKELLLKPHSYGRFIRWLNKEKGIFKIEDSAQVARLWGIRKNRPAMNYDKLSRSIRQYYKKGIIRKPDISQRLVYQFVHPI
Conditions: protein: recombinant; tags: N-terminal GST; dsDNA, one strand shown. An outline of the steps:
as §1

The target in experiment [15] is T10, ETV7 (Homo sapiens, UniProt Q9Y603 1-341).
T10 sequence: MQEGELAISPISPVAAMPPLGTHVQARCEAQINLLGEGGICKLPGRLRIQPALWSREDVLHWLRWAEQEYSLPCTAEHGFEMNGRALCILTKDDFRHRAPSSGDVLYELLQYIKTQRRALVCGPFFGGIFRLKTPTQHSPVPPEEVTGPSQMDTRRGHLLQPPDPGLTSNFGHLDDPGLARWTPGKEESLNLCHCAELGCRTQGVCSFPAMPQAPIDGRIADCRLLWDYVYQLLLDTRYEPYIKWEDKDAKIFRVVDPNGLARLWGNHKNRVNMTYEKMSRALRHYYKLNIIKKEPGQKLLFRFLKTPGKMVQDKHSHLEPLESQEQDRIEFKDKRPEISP
Conditions: protein: recombinant; tags: N-terminal GST; dsDNA, one strand shown. In a few lines:
as §1

The target of experiment [16] is T11, ELF5 (Homo sapiens, UniProt Q9UKW6-2 1-255).
T11 sequence: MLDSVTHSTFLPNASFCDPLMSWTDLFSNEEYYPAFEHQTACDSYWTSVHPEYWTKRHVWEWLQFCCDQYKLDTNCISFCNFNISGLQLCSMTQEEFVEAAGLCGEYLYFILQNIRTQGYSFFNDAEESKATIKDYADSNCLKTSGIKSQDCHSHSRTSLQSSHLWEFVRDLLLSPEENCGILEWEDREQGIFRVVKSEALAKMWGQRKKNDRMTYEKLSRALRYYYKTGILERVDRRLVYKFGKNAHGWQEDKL
Conditions: protein: recombinant; tags: N-terminal GST; dsDNA, one strand shown. An outline of the steps:
as §1

Experiment [17] concerns the target T12, ETV3 (Homo sapiens, UniProt P41162-2 1-143).
T12 sequence: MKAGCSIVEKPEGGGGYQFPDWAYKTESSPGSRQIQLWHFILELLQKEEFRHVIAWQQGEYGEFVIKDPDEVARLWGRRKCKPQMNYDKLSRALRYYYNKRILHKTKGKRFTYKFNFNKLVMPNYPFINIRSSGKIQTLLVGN
Particulars: protein: recombinant; tags: N-terminal GST; dsDNA, one strand shown. An outline of the steps: as §1

The target of experiment [18] is ETV6 (Homo sapiens, UniProt P41212 1-452). Particulars: protein: recombinant; tags: N-terminal GST; dsDNA, one strand shown. In a few lines:
as §1

Sequence of CRX (O43186 whole entry): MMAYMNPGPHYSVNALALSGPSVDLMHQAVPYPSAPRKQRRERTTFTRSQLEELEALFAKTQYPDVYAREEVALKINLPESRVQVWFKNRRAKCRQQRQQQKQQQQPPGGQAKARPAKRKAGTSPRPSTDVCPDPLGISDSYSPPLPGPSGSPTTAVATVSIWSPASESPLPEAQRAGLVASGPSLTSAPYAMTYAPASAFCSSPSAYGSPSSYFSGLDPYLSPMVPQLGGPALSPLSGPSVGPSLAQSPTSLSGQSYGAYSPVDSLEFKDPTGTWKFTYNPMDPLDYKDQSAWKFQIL
Sequence of ETV6 (P41212 whole entry): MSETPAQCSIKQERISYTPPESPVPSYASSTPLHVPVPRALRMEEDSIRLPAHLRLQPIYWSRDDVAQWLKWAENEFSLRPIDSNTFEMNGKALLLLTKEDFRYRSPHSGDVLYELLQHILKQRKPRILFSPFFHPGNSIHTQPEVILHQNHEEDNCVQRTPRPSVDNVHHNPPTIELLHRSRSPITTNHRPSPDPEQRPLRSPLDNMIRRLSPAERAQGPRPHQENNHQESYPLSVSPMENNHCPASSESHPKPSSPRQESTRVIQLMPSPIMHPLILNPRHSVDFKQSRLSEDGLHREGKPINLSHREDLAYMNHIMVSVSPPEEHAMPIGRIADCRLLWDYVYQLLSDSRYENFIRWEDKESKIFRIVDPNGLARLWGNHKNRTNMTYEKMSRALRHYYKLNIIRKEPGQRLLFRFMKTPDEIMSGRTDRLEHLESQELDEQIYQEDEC
Sequence of ETV1 (P50549 whole entry): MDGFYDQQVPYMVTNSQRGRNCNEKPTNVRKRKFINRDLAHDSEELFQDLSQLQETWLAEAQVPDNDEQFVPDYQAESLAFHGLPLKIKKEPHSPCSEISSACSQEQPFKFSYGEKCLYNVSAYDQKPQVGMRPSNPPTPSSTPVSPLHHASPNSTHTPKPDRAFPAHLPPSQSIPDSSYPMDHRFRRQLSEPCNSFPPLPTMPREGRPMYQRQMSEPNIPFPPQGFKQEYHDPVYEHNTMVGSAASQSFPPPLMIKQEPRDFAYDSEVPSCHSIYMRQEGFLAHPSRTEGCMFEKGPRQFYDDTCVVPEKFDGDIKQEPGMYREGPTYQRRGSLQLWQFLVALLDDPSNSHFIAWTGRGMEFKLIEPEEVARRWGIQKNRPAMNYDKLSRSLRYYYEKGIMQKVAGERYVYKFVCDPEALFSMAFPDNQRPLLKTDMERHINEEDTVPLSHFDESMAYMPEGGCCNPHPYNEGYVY
Sequence of ETV5 (P41161 whole entry): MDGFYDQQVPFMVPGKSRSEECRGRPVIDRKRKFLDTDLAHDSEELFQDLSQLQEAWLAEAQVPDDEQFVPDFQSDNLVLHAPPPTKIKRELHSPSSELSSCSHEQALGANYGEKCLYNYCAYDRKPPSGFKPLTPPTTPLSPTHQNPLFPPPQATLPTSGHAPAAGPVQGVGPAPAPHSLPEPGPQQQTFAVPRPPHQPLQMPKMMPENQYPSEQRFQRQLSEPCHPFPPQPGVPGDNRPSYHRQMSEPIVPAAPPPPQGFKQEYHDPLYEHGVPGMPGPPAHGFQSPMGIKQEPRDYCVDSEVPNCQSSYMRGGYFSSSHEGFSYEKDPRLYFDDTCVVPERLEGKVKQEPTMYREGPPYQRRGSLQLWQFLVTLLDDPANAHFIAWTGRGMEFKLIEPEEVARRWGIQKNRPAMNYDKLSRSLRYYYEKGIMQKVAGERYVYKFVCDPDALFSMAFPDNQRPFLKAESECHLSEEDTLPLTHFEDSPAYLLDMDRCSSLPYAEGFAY
Sequence of HSF1 (Q00613 whole entry): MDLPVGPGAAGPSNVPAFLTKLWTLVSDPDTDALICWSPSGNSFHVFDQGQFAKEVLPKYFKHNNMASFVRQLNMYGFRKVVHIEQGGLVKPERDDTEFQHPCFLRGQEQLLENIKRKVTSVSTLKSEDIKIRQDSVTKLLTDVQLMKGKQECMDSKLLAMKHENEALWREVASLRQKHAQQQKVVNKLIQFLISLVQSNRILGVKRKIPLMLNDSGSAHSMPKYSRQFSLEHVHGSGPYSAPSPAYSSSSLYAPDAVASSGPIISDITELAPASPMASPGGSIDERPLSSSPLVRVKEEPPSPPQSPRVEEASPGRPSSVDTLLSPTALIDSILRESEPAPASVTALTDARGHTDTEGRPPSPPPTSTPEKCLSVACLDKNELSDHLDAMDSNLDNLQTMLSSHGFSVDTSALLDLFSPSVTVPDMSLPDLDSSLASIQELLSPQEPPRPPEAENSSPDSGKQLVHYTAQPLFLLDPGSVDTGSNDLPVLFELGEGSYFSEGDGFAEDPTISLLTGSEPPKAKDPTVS

For the sequence TTACTA, the binding signal was 1.14 fold enrichment (6-mer frequency, TF over GST control) in [1]; 1.22 fold enrichment (6-mer frequency, TF over GST control) in experiment [2]; 1.79 fold enrichment (6-mer frequency, TF over GST control) in [3]; 1.38 fold enrichment (6-mer frequency, TF over GST control) in experiment [4]; 1.3 fold enrichment (6-mer frequency, TF over GST control) in experiment [5]; 1.32 fold enrichment (6-mer frequency, TF over GST control) in experiment [6]. Further, the binding signal is 1.34 fold enrichment (6-mer frequency, TF over GST control) in [7]; 1.25 fold enrichment (6-mer frequency, TF over GST control) in experiment [8]; 2.18 fold enrichment (6-mer frequency, TF over GST control) in [9]; 1.23 fold enrichment (6-mer frequency, TF over GST control) in [10]; 1.27 fold enrichment (6-mer frequency, TF over GST control) in experiment [11]; 1.32 fold enrichment (6-mer frequency, TF over GST control) in [12]. Moreover, the binding signal in experiment [13] was 1.2 fold enrichment (6-mer frequency, TF over GST control); in experiment [14] it was 1.21 fold enrichment (6-mer frequency, TF over GST control); in experiment [15] it was 1.36 fold enrichment (6-mer frequency, TF over GST control); in experiment [16] it was 1.19 fold enrichment (6-mer frequency, TF over GST control); in [17], 1.23 fold enrichment (6-mer frequency, TF over GST control); in experiment [18] it was 1.2 fold enrichment (6-mer frequency, TF over GST control).
